# Where two headings read alike, the source gives them in different places.
# Tests used:
# Set-up in all cases: species or system human, MV4-11 + K-562 + COLO205 + SK-N-BE2 + OVCAR-8
# [1] = system: CDK10; settings: read-out: apparent Kd, n = 1
# [2] = system: GSK3A; settings: read-out: apparent Kd, n = 1
# [3] = system: GSK3B; settings: read-out: apparent Kd, n = 1
# [4] = system: HSPE1; settings: read-out: apparent Kd; compound concentrations: 100 nM and 1000 nM (sheet 'Samples'), CATDS: 0.54374623342004202; n = 1
# [5] = system: ICK; settings: read-out: apparent Kd; compound concentrations: 100 nM and 1000 nM (sheet 'Samples'), CATDS: 0.128713258557627; n = 1
# [6] = system: PKM; settings: read-out: apparent Kd; compound concentrations: 100 nM and 1000 nM (sheet 'Samples'), CATDS: 0.11750793600078301; n = 1
# [7] = system: CDC42; settings: read-out: apparent Kd, n = 1
# [8] = system: CSNK1A1; settings: read-out: apparent Kd, compound concentrations: 100 nM and 1000 nM (sheet 'Samples'), n = 1
# [9] = system: CSNK1D; settings: read-out: apparent Kd, compound concentrations: 100 nM and 1000 nM (sheet 'Samples'), n = 1
# [10] = system: CSNK1E; settings: read-out: apparent Kd, compound concentrations: 100 nM and 1000 nM (sheet 'Samples'), n = 1
# [11] = system: MAPK10; settings: read-out: apparent Kd; compound concentrations: 100 nM and 1000 nM (sheet 'Samples'), CATDS: 0.11305020597261101; n = 1
# [12] = system: MAPK14; settings: read-out: apparent Kd; compound concentrations: 100 nM and 1000 nM (sheet 'Samples'), CATDS: 9.3591045937798004E-2; n = 1
# [13] = system: MAPK9; settings: read-out: apparent Kd; compound concentrations: 100 nM and 1000 nM (sheet 'Samples'), CATDS: 8.8395799729483998E-2; n = 1
# [14] = system: MAPKAPK2; settings: read-out: apparent Kd; compound concentrations: 100 nM and 1000 nM (sheet 'Samples'), CATDS: 0.13823017842708299; n = 1
# [15] = system: RIPK2; settings: read-out: apparent Kd; compound concentrations: 100 nM and 1000 nM (sheet 'Samples'), CATDS: 9.29117270749487E-2; n = 1
# [16] = system: MDN1; settings: read-out: apparent Kd; compound concentrations: 100 nM and 1000 nM (sheet 'Samples'), CATDS: 0.33246338126543201; n = 1
# [17] = system: RIOK2; settings: read-out: apparent Kd, compound concentrations: 100 nM and 1000 nM (sheet 'Samples'), n = 1
# [18] = system: CDC7; settings: read-out: apparent Kd, compound concentrations: 100 nM and 1000 nM (sheet 'Samples'), n = 1
# [19] = system: CLK1; settings: read-out: apparent Kd, compound concentrations: 100 nM and 1000 nM (sheet 'Samples'), n = 1
# [20] = system: CLK4; settings: read-out: apparent Kd, compound concentrations: 100 nM and 1000 nM (sheet 'Samples'), n = 1
# [21] = system: ILK; settings: read-out: apparent Kd, n = 1
# [22] = system: NQO1; settings: read-out: apparent Kd; compound concentrations: 100 nM and 1000 nM (sheet 'Samples'), CATDS: 9.0275127229000399E-2; n = 1
# [23] = system: TP53RK; settings: read-out: apparent Kd; compound concentrations: 100 nM and 1000 nM (sheet 'Samples'), CATDS: 7.7480450425825395E-2; n = 1
# [24] = system: CDK2; settings: read-out: apparent Kd; compound concentrations: 100 nM and 1000 nM (sheet 'Samples'), CATDS: 0.44900253923849898; n = 1
# [25] = system: CDK6; settings: read-out: apparent Kd; compound concentrations: 100 nM and 1000 nM (sheet 'Samples'), CATDS: 0.29293356798223702; n = 1
# [26] = system: CSNK2A2; settings: read-out: apparent Kd, n = 1
# [27] = system: PKN1; settings: read-out: apparent Kd; compound concentrations:100 nM and 1000 nM (sheet 'Samples'); n = 1
# [28] = system: PRKCB; settings: read-out: apparent Kd; compound concentrations: 100 nM and 1000 nM (sheet 'Samples'), CATDS: 0.15520106797875899; n = 1
# [29] = system: PRKCI; settings: read-out: apparent Kd; compound concentrations:100 nM and 1000 nM (sheet 'Samples'); n = 1
# [30] = system: RPS6KA6; settings: read-out: apparent Kd; compound concentrations:100 nM and 1000 nM (sheet 'Samples'); n = 1
# [31] = system: RPS6KB1; settings: read-out: apparent Kd; compound concentrations:100 nM and 1000 nM (sheet 'Samples'); n = 1
# [32] = system: CSNK2A1;CSNK2A3; settings: read-out: apparent Kd, n = 1
# [33] = system: NQO2; settings: read-out: apparent Kd; compound concentrations:100 nM and 1000 nM (sheet 'Samples'); n = 1
# [34] = system: PRKD2; settings: read-out: apparent Kd; compound concentrations:100 nM and 1000 nM (sheet 'Samples'); n = 1
# [35] = system: PRKD3; settings: read-out: apparent Kd; compound concentrations:100 nM and 1000 nM (sheet 'Samples'); n = 1
# [36] = system: PIK3CB; settings: read-out: apparent Kd; compound concentrations:100 nM and 1000 nM (sheet 'Samples'); n = 1
# [37] = system: RAB5C; settings: read-out: apparent Kd; compound concentrations:100 nM and 1000 nM (sheet 'Samples'); n = 1
# [38] = system: CDK16; settings: read-out: apparent Kd; compound concentrations: 100 nM and 1000 nM (sheet 'Samples'), CATDS: 0.32554244195376097; n = 1
# [39] = system: CDK17; settings: read-out: apparent Kd; compound concentrations: 100 nM and 1000 nM (sheet 'Samples'), CATDS: 0.31469055739513202; n = 1
# [40] = system: CDKL5; settings: read-out: apparent Kd; compound concentrations: 100 nM and 1000 nM (sheet 'Samples'), CATDS: 0.100532719571443; n = 1
# [41] = system: DYRK1A; settings: read-out: apparent Kd; compound concentrations: 100 nM and 1000 nM (sheet 'Samples'), CATDS: 0.194548178255603; n = 1
# [42] = compound concentrations:100 nM and 1000 nM (sheet 'Samples')
smiles,measurement,setting,value
Cn1cc(C2=C(c3cccnc3)C(=O)NC2=O)c2ccccc21 [RO0317886-000],potency estimated from few doses,"[1]; compound concentrations: 100 nM and 1000 nM (sheet 'Samples'), CATDS: 0.11960358808183499",1.08 µM
same,potency estimated from few doses,"[2]; compound concentrations: 100 nM and 1000 nM (sheet 'Samples'), CATDS: 0.212149107920546",0.213 µM
same,potency estimated from few doses,"[3]; compound concentrations: 100 nM and 1000 nM (sheet 'Samples'), CATDS: 0.208029225896153",0.222 µM
same,potency estimated from few doses,[4],0.0393 µM
same,potency estimated from few doses,[5],0.825 µM
same,potency estimated from few doses,[6],1.16 µM
CC(=O)Nc1cccc(C#Cc2cncnc2Nc2ccc(OCc3cccc(F)c3)c(Cl)c2)c1 [GW703087X],potency estimated from few doses,[1]; [42],1.54 µM
Fc1ccc(-c2nc3n(c2-c2ccncc2)CCS3)cc1 [GI98581X],potency estimated from few doses,"[7]; compound concentrations: 100 nM and 1000 nM (sheet 'Samples'), CATDS: 8.3198711436125394E-2",1.53 µM
same,potency estimated from few doses,[8]; CATDS: 8.7123517988238197E-2,1.32 µM
same,potency estimated from few doses,[9]; CATDS: 0.37273157205877999,0.0879 µM
same,potency estimated from few doses,[10]; CATDS: 0.16724223379061501,0.304 µM
same,potency estimated from few doses,[11],0.666 µM
same,potency estimated from few doses,[12],1.07 µM
same,potency estimated from few doses,[13],1.26 µM
same,potency estimated from few doses,[14],0.435 µM
same,potency estimated from few doses,[15],1.09 µM
Cn1cc(C2=C(c3cccc4ccccc34)C(=O)NC2=O)c2ccccc21 [RO0317253-000],potency estimated from few doses,"[7]; compound concentrations: 100 nM and 1000 nM (sheet 'Samples'), CATDS: 0.310592027425942",2.18 µM
same,potency estimated from few doses,[16],1.89 µM
same,potency estimated from few doses,[17]; CATDS: 0.36068630579871103,1.62 µM
CCc1c(C)nc2sc3c(N)ncnc3c2c1C [RO4493944-000],potency estimated from few doses,[18]; CATDS: 8.1877579079801296E-2,1.87 µM
same,potency estimated from few doses,[19]; CATDS: 0.173131615518303,0.453 µM
same,potency estimated from few doses,[20]; CATDS: 0.128777290310437,0.724 µM
same,potency estimated from few doses,[8]; CATDS: 0.113796385521925,0.903 µM
same,potency estimated from few doses,[9]; CATDS: 0.110842785331434,0.949 µM
same,potency estimated from few doses,[10]; CATDS: 9.8087772288550895E-2,1.22 µM
same,potency estimated from few doses,"[21]; compound concentrations: 100 nM and 1000 nM (sheet 'Samples'), CATDS: 8.2547383277030401E-2",1.83 µM
same,potency estimated from few doses,[22],1.46 µM
same,potency estimated from few doses,[17]; CATDS: 9.8590158992526697E-2,1.2 µM
same,potency estimated from few doses,[23],2.19 µM
Cl.NS(=O)(=O)c1ccc(N/N=C2\C(=O)Nc3cccc(CCc4ccncc4)c32)cc1 [GW352430A],potency estimated from few doses,[24],0.936 µM
same,potency estimated from few doses,[25],2.16 µM
same,potency estimated from few doses,"[26]; compound concentrations: 100 nM and 1000 nM (sheet 'Samples'), CATDS: 0.29769898154006003",2.07 µM
CN1C[C@@H]2Cn3c(c(C4=C(c5cn(C)c6ccccc56)C(=O)NC4=O)c4ccccc43)C[C@H]2C1.Cl [RO0320557-001],potency estimated from few doses,[1]; [42],1.2 µM
same,potency estimated from few doses,[2]; [42],0.0534 µM
same,potency estimated from few doses,[3]; [42],0.0415 µM
same,potency estimated from few doses,[21]; [42],2.35 µM
same,potency estimated from few doses,[27],2.49 µM
same,potency estimated from few doses,[28],0.0203 µM
same,potency estimated from few doses,[29],1.93 µM
same,potency estimated from few doses,[30],0.386 µM
same,potency estimated from few doses,[31],0.104 µM
Cc1cccc(-c2nc(Nc3cccc(C(N)=O)c3)c3ccccc3n2)n1 [GW876019X],potency estimated from few doses,[7]; [42],2.08 µM
same,potency estimated from few doses,[32]; [42],1.51 µM
same,potency estimated from few doses,[26]; [42],2.23 µM
same,potency estimated from few doses,[33],1.16 µM
same,potency estimated from few doses,[34],0.739 µM
same,potency estimated from few doses,[35],1.51 µM
O=c1cc(N2CCOCC2)nc2n(Cc3cccc(C(F)(F)F)c3)ccn12 [GSK2297543A],potency estimated from few doses,[7]; [42],1.4 µM
same,potency estimated from few doses,[36],0.274 µM
same,potency estimated from few doses,[37],0.976 µM
CCN1CCC(CC(=O)Nc2n[nH]c3nc(-c4cccs4)c(Br)cc23)CC1.O=C(O)[C@H](O)[C@@H](O)C(=O)O [SB-739245-AC],potency estimated from few doses,[38],0.802 µM
same,potency estimated from few doses,[39],0.861 µM
same,potency estimated from few doses,"[2]; compound concentrations: 100 nM and 1000 nM (sheet 'Samples'), CATDS: 0.36357302595777402",0.647 µM
O=C1N=C(N[C@@H]2C[C@H]2c2ccccc2)S/C1=C\c1ccc2ncccc2c1 [RO4915610-000],potency estimated from few doses,[18]; CATDS: 9.1392533314382199E-2,1.8 µM
same,potency estimated from few doses,[40],1.13 µM
same,potency estimated from few doses,[19]; CATDS: 0.12211476464111,0.542 µM
same,potency estimated from few doses,[20]; CATDS: 0.114770368167016,0.671 µM
same,potency estimated from few doses,"[32]; compound concentrations: 100 nM and 1000 nM (sheet 'Samples'), CATDS: 0.31191577539645199",0.0615 µM
same,potency estimated from few doses,"[26]; compound concentrations: 100 nM and 1000 nM (sheet 'Samples'), CATDS: 0.34928398987599801",0.0511 µM
same,potency estimated from few doses,[41],0.154 µM

# — PMC11062922 (Nature Chemical Biology, 2023)
